Sampled rows, rich in hits. Any-hit rate of the full collection: about 8%.
SW480 rerep: A quantitative high throughput screen for small molecules that induce DNA re-replication in SW480 colon adenocarcinoma cells. AID 624297, 2012. SW480 DNA re-replication, Hoechst DNA content imaging, 48 h. 1.8% of 340,000 active. Potency, µM (series often up to 46.1 µM), actives largely listed as activators; also: nearly all actives have a fitted effect of over 55% in size
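Per well, 250 cells were exposed to pinned compound for 48 hr. Nuclear DNA was visualised with Hoechst (40 min, 37 C) and total object intensity recorded by fluorescence scanning.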
MCF10A rereplic: A quantitative high throughput screen for small molecules that induce DNA re-replication in MCF 10a normal breast cells. MCF 10A DNA re-replication, Hoechst nuclear intensity, 48 h. Potency, µM (top dose mostly 46.1 µM), hits mostly activators. 2.9% of 350,000 active. AID 624296, 2012; also: nearly all actives have a fitted effect of over 50% in size
KB-3-1 cytotox: qHTS assay for MDR1-selective chemotherapeutics: Primary screen using the parental adenocarcinoma cell KB-3-1. AID 1347075, 2019. Potency, µM (highest dose often 46.1 µM), most hits filed as cytotoxic. KB-3-1 viability, CellTiter-Glo ATP luminescence, 72 h. 1.4% of 400,000 active; also: nearly all actives have a fitted effect of over 60% in size
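KB-3-1 cells, DMEM (no phenol red) + 10% FBS; compound by pin transfer, 72 h, 37 °C. Readout: CellTiter-Glo luminescence after 10 min. Data normalized, curve-fitted.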
HT1080 IDH1KD tx: qHTS for induction of synthetic lethality in tumor cells producing 2HG: qHTS for the HT-1080-IDH1KD cell line. HT-1080 IDH1 knockdown viability, ATP luminescence, 48 h. Potency, µM (highest dose often 46.1 µM), most hits filed as cytotoxic. 2% of 360,000 active
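HT-1080-IDH1KD cells (IDH1 knocked down), 750/well in RPMI with 5% FBS, treated with compound 48 h at 37 degrees C. Viability by CellTiter-Glo luminescence, normalised to DMSO and no-cell wells; concentration-response curves classed.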
KB-V1 MDR tox: qHTS assay for MDR1-selective chemotherapeutics: Primary screen using the drug-selected MDR subline cells KB-V1; AID 1347076, 2019; KB-V1 MDR cells viability, CellTiter-Glo, 72 h; Potency, µM (doses to about 46.1 µM), actives largely listed as cytotoxic; 3.4% of 400,000 active; also: nearly all actives have a fitted effect of over 60% in size
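Following 72 h at 37 degrees C with compound, KB-V1 cell viability was read by CellTiter-Glo luminescence, medium being phenol-red-free DMEM plus 10% FBS; concentration-response parameters came from normalized, curve-fitted qHTS data.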
HT1080-NT tox: qHTS for induction of synthetic lethality in tumor cells producing 2HG: qHTS for the HT-1080-NT fibrosarcoma cell line | 1.6% of 360,000 active | Potency, µM (highest dose often 46.1 µM), hits mostly cytotoxic | HT-1080-NT fibrosarcoma viability, CellTiter-Glo ATP luminescence, 48 h;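 also: NT is the 2HG producing partner of a matched IDH1 knockdown line; nearly all actives have a fitted effect of over 55% in size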
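HT-1080-NT fibrosarcoma cells (2HG-overproducing), 750 cells/well in RPMI with 5% FBS, dosed after 2 h and incubated 48 h at 37C. CellTiter-Glo luminescence normalized to DMSO and no-cell wells; concentration-response curves fitted and classed.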
Large screens that a line does not name were inactive. Calls follow the shape of the dose curve; as a rule, active = well fitted curve in the direction sought with a large enough effect; inconclusive = small, poorly fitted or top-dose-only effect, or another doubt; inactive = no such curve, though single readings can be large; an effect the other way counts as inactive or inconclusive.

Cc1cccc(OCC(=O)NNc2c3ccccc3nc3ccccc23)c1	HT1080 IDH1KD tx inconclusive, KB-V1 MDR tox 13µM
Cc1ccn2c(NC(=O)C(C)(C)Oc3ccc(Cl)cc3)c(-c3cccs3)nc2c1	MCF10A rereplic inconclusive, KB-3-1 cytotox 26µM, HT1080 IDH1KD tx inconclusive, HT1080-NT tox inconclusive
COc1ccc2[nH]c(=O)c(CN(CC3CCCO3)C(=O)Nc3ccc(F)cc3)cc2c1 (stereo not drawn)	MCF10A rereplic inconclusive, KB-3-1 cytotox 13µM, KB-V1 MDR tox 2.6µM
CCCCc1ccc(NC(=O)c2c(C)noc2C)cc1	MCF10A rereplic inconclusive
Cc1ccc(-c2nnc(Nc3ccccc3)c3ccccc23)cc1S(=O)(=O)N1CCN(C)CC1	none (no result: SW480 rerep, MCF10A rereplic, HT1080 IDH1KD tx, HT1080-NT tox)
Cn1cc(CN2CCN(c3ncccn3)CC2)c(-c2cccc(Cl)c2)n1	MCF10A rereplic 21µM, KB-V1 MDR tox inconclusive
CN(C)S(=O)(=O)c1cccc(NC(=O)COC(=O)c2ccc([N+](=O)[O-])o2)c1	KB-3-1 cytotox inconclusive
CCCOc1ccc(N2C(=O)CC(NCc3cccnc3)C2=O)cc1 (stereo not drawn)	none
NNC(=O)c1sc(-c2ccccc2)cc1N	MCF10A rereplic 21µM, KB-V1 MDR tox inconclusive
COc1ccc(N2CCN(CNC(=O)c3ccccc3)CC2)cc1	MCF10A rereplic 0.92µM
Cc1onc(-c2c(Cl)cccc2Cl)c1C(=O)ONC(=O)c1cc(C(F)(F)F)cc(C(F)(F)F)c1	none
C=CCNC(=O)/C(=C\c1ccco1)NC(=O)c1ccco1	none
O=C(CN(Cc1ccc(Cl)c(Cl)c1)S(=O)(=O)c1ccccc1)N/N=C\c1ccc2c(c1)OCO2	SW480 rerep inconclusive, KB-3-1 cytotox inconclusive, KB-V1 MDR tox 20.6µM, HT1080-NT tox inconclusive
Cc1ccc(S(=O)(=O)NCc2ccccc2)cc1C(=O)N1CC(C)CC(C)C1 (stereo not drawn)	KB-V1 MDR tox 13µM
CC(C)CC(N)c1csc(Nc2cc(Oc3ccccc3)ncn2)n1 (stereo not drawn)	KB-V1 MDR tox inconclusive, HT1080-NT tox 21µM (no result: SW480 rerep, MCF10A rereplic)
Cc1cc(C)c(NC(=O)CSc2nnc(CN3CCOCC3)n2C)c(C)c1	SW480 rerep 29µM
CCCNS(=O)(=O)c1ccc(CCC(=O)NCc2ccco2)cc1	none
S=C(Nc1ccccc1Cl)Nc1ccc(Cl)cc1Cl	none
CN(Cc1c(C(=O)N/N=C/c2ccc(F)cc2)nnn1-c1nonc1N)C1CCCCC1	none
O=C(N/N=C/c1cn(-c2ccccc2)nc1-c1cccnc1)c1ccc(F)cc1	MCF10A rereplic 3.3µM
CCN(CC)CCCNC(=O)c1sc2nc(-c3ccc(F)cc3)cn2c1C	SW480 rerep inconclusive, MCF10A rereplic 23.1µM, HT1080 IDH1KD tx inconclusive, KB-V1 MDR tox 16.4µM, HT1080-NT tox inconclusive
CCCC1(c2ccccc2)NC(=O)N(CC(=O)Nc2ccc(N3CCOCC3)cc2)C1=O (stereo not drawn)	none
C=CCn1c(=O)c(C(=O)NCCc2ccc(Cl)cc2)c(O)c2cc(OC)c(OC)cc21	none
CCCCNC(=S)NNC(=O)c1csc(C(C)C)c1	KB-V1 MDR tox 23µM
O=c1[nH]c2ccccc2n1CCC1CCCCC1	MCF10A rereplic inconclusive, HT1080 IDH1KD tx inconclusive, KB-V1 MDR tox 18µM

Assay outcomes from PubChem BioAssay.
